# Values without a mark were called inactive.
# What was measured:
# Experiment in all cases: log2 ratio of Biotin-Ahx-Ub-VS probe labelling (fragment/DMSO); higher = less target engagement (more negative = stronger competition), active = hit call of the paper (q ≤ 0.05, log2 ratio ≤ -1)
# Settings in all cases: compound concentration: 200 uM; treatment time: 3 h
# [1] = target: T1, OTUD6B (UniProt Q8N6M0)
# T1 sequence (whole entry): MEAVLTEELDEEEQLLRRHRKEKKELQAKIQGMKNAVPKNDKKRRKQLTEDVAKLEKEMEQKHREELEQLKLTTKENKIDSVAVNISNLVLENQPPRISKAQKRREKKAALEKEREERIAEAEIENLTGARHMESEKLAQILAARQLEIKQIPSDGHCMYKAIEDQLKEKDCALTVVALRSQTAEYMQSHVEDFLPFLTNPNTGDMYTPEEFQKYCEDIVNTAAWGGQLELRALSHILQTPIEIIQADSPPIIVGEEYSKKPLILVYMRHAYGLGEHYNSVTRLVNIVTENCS
# Outline: (§1)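 Fragment (200 µM) or vehicle was incubated for 3 h with triplicate HEK293T lysate samples of 495 µg, which were then treated with Biotin-Ahx-Ub-VS at 0.5 µM final for 1 h. Labelled DUBs were enriched on NeutrAvidin, digested with LysC and trypsin, and analysed by diaPASEF LC-MS/MS. Values are average log2 fragment/vehicle ratios from an unpaired t-test on global-median-normalised Spectronaut label-free quantities, using proteins with ≥2 unique peptides.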
# [2] = target: T2, OTUD7B (UniProt Q6GQQ9)
# T2 sequence (whole entry): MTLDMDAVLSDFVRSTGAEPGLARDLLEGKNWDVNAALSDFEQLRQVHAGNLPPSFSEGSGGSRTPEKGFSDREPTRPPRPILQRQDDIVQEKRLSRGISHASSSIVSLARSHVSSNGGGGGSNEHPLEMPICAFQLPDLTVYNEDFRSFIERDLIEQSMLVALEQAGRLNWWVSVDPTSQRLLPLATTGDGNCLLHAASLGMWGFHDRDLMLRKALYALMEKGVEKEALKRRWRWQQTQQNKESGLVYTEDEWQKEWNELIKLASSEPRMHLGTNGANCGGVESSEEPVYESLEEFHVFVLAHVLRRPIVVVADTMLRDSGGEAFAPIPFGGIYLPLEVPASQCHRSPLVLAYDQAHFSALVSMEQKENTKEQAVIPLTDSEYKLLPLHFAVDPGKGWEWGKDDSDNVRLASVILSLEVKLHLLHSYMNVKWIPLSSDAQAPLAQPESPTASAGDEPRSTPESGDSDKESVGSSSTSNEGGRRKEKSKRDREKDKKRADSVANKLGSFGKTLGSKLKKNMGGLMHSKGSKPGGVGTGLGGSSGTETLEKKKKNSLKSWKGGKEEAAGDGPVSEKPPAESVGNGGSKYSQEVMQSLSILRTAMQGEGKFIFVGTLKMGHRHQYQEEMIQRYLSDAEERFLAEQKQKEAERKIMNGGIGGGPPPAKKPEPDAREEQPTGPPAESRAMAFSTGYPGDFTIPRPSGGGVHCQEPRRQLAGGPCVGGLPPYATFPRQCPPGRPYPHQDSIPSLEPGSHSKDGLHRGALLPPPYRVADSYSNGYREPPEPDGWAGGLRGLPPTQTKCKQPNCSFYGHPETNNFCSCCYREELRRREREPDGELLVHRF
# Outline: as §1
# [3] = target: PRPF8 (UniProt Q6P2Q9)
# Outline: as §1
# [4] = target: T3, PSMD7 (UniProt P51665)
# T3 sequence (whole entry): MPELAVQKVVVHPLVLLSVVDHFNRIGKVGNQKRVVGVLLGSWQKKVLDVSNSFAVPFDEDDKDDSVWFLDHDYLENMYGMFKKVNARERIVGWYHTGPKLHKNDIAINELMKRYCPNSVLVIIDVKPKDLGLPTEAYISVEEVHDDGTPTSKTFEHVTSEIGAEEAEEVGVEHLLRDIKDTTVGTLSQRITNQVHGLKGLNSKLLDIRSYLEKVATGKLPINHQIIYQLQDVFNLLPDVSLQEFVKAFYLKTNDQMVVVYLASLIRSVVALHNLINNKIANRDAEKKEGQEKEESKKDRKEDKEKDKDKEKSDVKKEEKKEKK
# Outline: as §1
# [5] = target: UCHL1 (UniProt P09936)
# Chain of UCHL1 (P09936 whole entry, looked up): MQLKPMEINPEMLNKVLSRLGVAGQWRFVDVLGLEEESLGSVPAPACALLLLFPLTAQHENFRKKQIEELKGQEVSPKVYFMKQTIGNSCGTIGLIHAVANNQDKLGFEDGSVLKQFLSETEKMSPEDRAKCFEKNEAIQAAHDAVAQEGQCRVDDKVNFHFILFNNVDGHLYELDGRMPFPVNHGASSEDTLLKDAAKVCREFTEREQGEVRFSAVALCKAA
# Outline: as §1
# [6] = target: T4, UCHL3 (UniProt P15374)
# T4 sequence (whole entry): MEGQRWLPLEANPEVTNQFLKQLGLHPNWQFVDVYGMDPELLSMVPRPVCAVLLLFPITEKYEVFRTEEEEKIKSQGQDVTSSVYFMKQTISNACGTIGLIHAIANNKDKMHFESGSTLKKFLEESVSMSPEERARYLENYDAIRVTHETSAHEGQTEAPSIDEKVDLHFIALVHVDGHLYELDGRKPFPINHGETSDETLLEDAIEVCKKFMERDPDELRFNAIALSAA
# Outline: as §1
# [7] = target: T5, UCHL5 (UniProt Q9Y5K5)
# T5 sequence (whole entry): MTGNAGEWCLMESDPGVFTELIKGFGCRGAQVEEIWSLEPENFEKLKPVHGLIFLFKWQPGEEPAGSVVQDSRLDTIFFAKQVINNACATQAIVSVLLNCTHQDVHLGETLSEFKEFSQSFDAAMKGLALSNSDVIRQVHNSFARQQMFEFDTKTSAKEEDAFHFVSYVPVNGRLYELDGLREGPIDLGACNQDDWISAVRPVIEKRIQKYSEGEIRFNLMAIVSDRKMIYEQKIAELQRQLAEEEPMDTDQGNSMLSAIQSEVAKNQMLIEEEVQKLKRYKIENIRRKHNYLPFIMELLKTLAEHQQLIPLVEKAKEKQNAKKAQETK
# Outline: as §1
# [8] = target: USP10 (UniProt Q14694)
# Chain of USP10 (Q14694 whole entry): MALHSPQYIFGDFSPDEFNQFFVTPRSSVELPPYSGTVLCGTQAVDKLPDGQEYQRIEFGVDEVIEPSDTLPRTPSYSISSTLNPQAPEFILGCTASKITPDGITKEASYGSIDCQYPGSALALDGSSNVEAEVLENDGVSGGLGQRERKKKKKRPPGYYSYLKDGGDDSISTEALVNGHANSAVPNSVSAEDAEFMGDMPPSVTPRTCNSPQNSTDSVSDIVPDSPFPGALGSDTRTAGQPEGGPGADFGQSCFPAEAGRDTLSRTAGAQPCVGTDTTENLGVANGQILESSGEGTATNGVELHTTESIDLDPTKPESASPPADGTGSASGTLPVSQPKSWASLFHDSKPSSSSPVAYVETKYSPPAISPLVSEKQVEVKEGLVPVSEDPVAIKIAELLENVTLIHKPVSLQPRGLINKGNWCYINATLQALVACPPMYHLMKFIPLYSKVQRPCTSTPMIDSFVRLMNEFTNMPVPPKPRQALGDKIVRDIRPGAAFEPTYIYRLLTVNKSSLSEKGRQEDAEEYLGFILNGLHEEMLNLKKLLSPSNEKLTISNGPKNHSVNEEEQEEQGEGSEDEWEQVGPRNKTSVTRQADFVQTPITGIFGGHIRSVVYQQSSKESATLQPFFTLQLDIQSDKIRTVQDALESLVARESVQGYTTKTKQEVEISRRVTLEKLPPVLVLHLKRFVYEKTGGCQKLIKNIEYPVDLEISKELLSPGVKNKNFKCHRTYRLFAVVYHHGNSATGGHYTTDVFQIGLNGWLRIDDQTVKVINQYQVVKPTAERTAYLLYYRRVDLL
# Outline: as §1
# [9] = target: T6, USP15 (UniProt Q9Y4E8)
# T6 sequence (whole entry): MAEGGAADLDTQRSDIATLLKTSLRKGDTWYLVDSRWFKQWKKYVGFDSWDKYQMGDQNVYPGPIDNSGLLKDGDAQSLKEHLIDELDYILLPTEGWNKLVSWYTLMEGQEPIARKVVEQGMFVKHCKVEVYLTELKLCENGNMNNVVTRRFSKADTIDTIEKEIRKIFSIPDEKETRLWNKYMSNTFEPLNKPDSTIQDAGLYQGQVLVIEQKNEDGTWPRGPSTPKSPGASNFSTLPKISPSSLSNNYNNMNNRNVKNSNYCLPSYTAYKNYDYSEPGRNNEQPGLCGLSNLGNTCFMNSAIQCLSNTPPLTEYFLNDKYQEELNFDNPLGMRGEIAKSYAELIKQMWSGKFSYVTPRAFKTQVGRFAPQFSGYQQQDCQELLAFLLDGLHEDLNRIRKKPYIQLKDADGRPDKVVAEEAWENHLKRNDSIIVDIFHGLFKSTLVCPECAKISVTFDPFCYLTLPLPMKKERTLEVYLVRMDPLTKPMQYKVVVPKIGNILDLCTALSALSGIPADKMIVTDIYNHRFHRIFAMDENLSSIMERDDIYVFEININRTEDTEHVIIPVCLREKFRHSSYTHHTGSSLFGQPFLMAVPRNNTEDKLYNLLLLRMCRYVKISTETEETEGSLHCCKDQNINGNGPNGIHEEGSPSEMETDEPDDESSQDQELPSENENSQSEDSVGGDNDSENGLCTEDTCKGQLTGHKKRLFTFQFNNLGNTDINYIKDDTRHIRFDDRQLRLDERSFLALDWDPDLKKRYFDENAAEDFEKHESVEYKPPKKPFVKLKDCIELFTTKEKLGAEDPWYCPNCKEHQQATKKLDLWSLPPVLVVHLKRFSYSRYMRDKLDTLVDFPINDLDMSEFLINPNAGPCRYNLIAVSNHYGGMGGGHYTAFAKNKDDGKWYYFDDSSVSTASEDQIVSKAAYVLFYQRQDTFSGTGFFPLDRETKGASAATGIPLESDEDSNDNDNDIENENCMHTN
# Outline: as §1
# [10] = target: USP16 (UniProt Q9Y5T5)
# Chain of USP16 (Q9Y5T5 whole entry, looked up): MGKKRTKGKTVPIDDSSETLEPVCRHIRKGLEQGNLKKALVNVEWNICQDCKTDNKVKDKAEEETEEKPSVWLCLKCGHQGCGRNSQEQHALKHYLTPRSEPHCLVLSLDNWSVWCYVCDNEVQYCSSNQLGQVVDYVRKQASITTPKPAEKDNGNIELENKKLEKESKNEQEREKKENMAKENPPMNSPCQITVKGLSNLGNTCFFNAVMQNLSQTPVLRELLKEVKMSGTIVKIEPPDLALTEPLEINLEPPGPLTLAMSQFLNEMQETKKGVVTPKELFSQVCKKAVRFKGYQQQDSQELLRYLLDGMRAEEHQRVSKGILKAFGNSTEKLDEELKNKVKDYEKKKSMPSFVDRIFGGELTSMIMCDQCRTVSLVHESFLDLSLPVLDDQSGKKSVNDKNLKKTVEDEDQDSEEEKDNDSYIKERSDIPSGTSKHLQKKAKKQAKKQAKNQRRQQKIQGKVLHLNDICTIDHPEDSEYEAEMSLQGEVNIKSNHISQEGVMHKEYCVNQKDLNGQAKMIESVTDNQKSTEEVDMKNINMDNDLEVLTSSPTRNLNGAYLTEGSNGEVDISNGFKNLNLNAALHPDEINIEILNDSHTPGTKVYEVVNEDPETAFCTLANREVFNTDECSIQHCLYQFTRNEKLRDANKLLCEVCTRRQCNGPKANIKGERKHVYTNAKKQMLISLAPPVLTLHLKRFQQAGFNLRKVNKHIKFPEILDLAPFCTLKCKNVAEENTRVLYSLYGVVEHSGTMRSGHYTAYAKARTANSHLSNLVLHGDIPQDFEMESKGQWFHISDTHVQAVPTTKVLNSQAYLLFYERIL
# Outline: as §1
structure (smiles),measurement,setting,value
O=C(CCl)N1CCC(C(=O)N2CCCC2)CC1,log2 ratio of Biotin-Ahx-Ub-VS probe labelling,[1],-0.427
same,log2 ratio of Biotin-Ahx-Ub-VS probe labelling,[2],-0.121
same,log2 ratio of Biotin-Ahx-Ub-VS probe labelling,[3],0.0985
same,log2 ratio of Biotin-Ahx-Ub-VS probe labelling,[4],0.0529
same,log2 ratio of Biotin-Ahx-Ub-VS probe labelling,[5],-1.3 (active)
same,log2 ratio of Biotin-Ahx-Ub-VS probe labelling,[6],0.284
same,log2 ratio of Biotin-Ahx-Ub-VS probe labelling,[7],0.037
same,log2 ratio of Biotin-Ahx-Ub-VS probe labelling,[8],-0.257
same,log2 ratio of Biotin-Ahx-Ub-VS probe labelling,[9],-0.395
same,log2 ratio of Biotin-Ahx-Ub-VS probe labelling,[10],-0.362
